# In the library only some 1.3% were active in any assay of this set; here they are far more common.
# PME-1 primary – blocks human protein phosphatase methylesterase 1; inhibition, % at 5.9 µM; recombinant PME-1, FP-Rh probe fluorescence polarization; actives 0.53% (n = 320,000); Q9Y570;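 active means inhibition above the campaign mean of all compounds plus 3 SD, cut at about 26% in these data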;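 further: competitive labeling of PME-1 active site by serine hydrolase directed probe; 0% = PME-1 with DMSO and 100% = wells lacking PME-1 enzyme; inhibitors block probe labeling so polarization falls and inhibition rises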
# Target sequence (Q9Y570 whole entry, looked up): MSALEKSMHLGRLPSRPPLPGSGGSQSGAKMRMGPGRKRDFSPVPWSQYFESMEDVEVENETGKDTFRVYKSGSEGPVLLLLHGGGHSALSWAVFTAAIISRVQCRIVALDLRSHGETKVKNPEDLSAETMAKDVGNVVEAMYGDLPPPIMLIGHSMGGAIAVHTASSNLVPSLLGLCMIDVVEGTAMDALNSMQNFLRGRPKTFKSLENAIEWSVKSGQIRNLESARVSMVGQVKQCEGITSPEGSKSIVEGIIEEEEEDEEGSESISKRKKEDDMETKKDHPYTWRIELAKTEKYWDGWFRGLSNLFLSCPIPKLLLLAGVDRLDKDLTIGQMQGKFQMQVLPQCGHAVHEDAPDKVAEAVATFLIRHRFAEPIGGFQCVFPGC
# PREPL inhibitor – inhibitors of human prolyl oligopeptidase-like enzyme PREPL | recombinant PREPL, fluorescence polarization activity-based probe | inhibition, % at 5.96 µM | actives 0.68% (n = 320,000) | AID 2751; in the data active means inhibition above about 43%;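 further: 0% = enzyme with DMSO and 100% = wells lacking enzyme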
# Fam108B inh – counter-screen for RBBP9 inhibitors: inhibitors of mouse Fam108B. recombinant Fam108B, FP-Rh probe fluorescence polarization. inhibition, % at 9.51 µM. actives 0.33% (n = 300,000). AID 1947;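 active means inhibition above the screen mean inhibition plus 3 SD, computed separately per campaign, cut at about 18% in these data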;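 further: inhibitors lower polarization as less probe binds the enzyme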
# LYPLA2 inh – blocks human lysophospholipase 2, a PME1 counter-screen | actives 0.38% (n = 320,000) | O95372 | inhibition, % at 5.9 µM | recombinant LYPLA2, FP-Rh probe fluorescence polarization;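 active means inhibition above the screen-wide mean plus 3 SD, limit set per campaign, cut at about 26% in these data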;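 further: 0% = LYPLA2 with DMSO and 100% = wells lacking LYPLA2 enzyme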
# Target sequence (O95372 whole entry, looked up): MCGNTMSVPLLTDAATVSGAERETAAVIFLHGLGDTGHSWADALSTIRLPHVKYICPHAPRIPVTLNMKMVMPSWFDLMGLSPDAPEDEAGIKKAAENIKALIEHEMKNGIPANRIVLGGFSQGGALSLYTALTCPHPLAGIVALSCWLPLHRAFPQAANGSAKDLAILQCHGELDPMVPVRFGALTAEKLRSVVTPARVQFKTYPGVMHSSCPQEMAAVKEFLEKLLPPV
# LYPLA1 counter – counter-screen for PME1 inhibitors: inhibitors of human LYPLA1 | recombinant LYPLA1, FP-Rh probe fluorescence polarization | inhibition, % at 5.9 µM | actives 0.16% (n = 320,000);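 active means inhibition above the mean of all tested compounds plus 3 SD, set per campaign, cut at about 14% in these data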;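 further: inhibitors block serine hydrolase probe labeling of LYPLA1 so polarization falls; 0% = enzyme with DMSO and 100% = wells lacking LYPLA1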
# Fam108b confirm – confirmation of mouse Fam108b serine hydrolase inhibitors; shares compounds with Fam108B inh; recombinant Fam108b, FP-Rh probe fluorescence polarization; inhibition, % at 9.51 µM; actives 44% (n = 930);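 active means inhibition above a limit from the primary screen, the mean over all compounds plus 3 SD, cut at about 19% in these data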;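 further: 0% = median of active Fam108b wells and 100% = catalytically dead S170A mutant; inhibitors free the probe so polarization falls as inhibition rises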
# Fam108b ABPP HTS – mouse ABHD17B inhibition; shares compounds with Fam108B inh; recombinant Fam108b, gel-based ABPP, fluorophosphonate probe; inhibition, % at 20 µM; actives 44% (n = 260); in the data active means inhibition above about 40%
# * hit, by the source's call; . = no result shown.
SMILES,PME-1 primary,PREPL inhibitor,Fam108B inh,LYPLA2 inh,LYPLA1 counter,Fam108b confirm,others
CC1=NN(c2ccc(Cl)cc2)C(=O)C1C(c1cccc(O)c1)c1c(C)[nH]n(-c2ccc(Cl)cc2)c1=O (stereo not drawn),16.7,9.1,31.0*,17.5,-3.6,17.0,
COc1ccc2oc(=O)c(C(=O)Oc3ccc(NC(C)=O)cc3)cc2c1,3.9,18.7,0.8,-2.6,2.1,.,
O=C(NCc1ccco1)c1cccc(Nc2nc3ccc(Br)cc3[nH]2)c1,24.3,20.8,25.4*,-36.9,-17.3,11.3,
CN(C)c1ccc(CNC(=O)CN(C)S(=O)(=O)c2cccc3cccnc23)cc1,33.3*,4.0,-1.8,-1.8,0.9,.,
CC1=C/C(=C\c2ccc(Br)o2)C(=O)O1,-4.0,5.8,2.8,2.8,-1.1,.,
CCC(=O)N1CCN(c2ccccc2NC(=S)NC(=O)c2cccc([N+](=O)[O-])c2)CC1,-2.8,10.4,1.7,-2.1,-1.2,.,
O=C1C2=C(Nc3ccccc3SC2c2ccco2)c2ccccc21 (stereo not drawn),28.5*,8.1,31.4*,8.3,-5.2,9.5,
CC(=O)Nc1ccc(OCC(O)CN2CCN(c3cc(Cl)ccc3C)CC2)cc1 (stereo not drawn),-2.1,9.4,-0.2,7.4,2.2,.,
O=C(CN1C(=O)NC2(CCCCC2)C1=O)Nc1ccccc1N1CCCC1,0.4,21.3,5.4,2.0,4.7,.,
O=[N+]([O-])c1cccc(-c2csc(NN=Cc3cccc(O)c3)n2)c1,.,.,.,.,.,.,Fam108b ABPP HTS=0.0
Cn1ccnc1C(=O)c1ccccc1Cl,-3.0,-0.5,51.6*,7.6,2.1,-7.4,
O=C1C(Cl)=C(Nc2ccccc2O)C(=O)N1CCc1ccccc1,0.3,8.6,-5.8,0.8,-4.8,.,
NNC(=S)NCc1ccccc1,-0.9,-3.0,2.5,-0.4,2.5,.,
C/C(=N\Nc1ccc(C(=O)O)cc1)c1ccc2c(c1)Nc1ccccc1S2,27.9*,37.3,30.3*,11.8,9.0,27.3*,
O=C(Nc1ccc(Oc2ccc(Cl)cc2)c(Cl)c1)c1cc(I)cc(I)c1O,8.4,2.9,18.2*,-2.2,12.9,-2.3,
N=c1oc2cc(O)ccc2cc1C(=O)Nc1ccc(Cl)cc1,2.8,7.8,21.9*,2.4,8.6,-4.8,
Cc1cccc(-n2c(O)c(C=Nc3cccc(O)c3)c3ccccc3c2=O)n1,2.0,-0.7,6.8,-3.1,3.5,.,
O=[N+]([O-])c1cc(/C=N/Nc2nc3ccccc3[nH]2)c(O)cc1O,16.8,33.8,19.2*,18.8,2.1,17.3,
Cc1ccc(S(=O)(=O)/N=C2\C=C(Nc3cccc(C(=O)O)c3)C(=O)c3ccccc32)c(C)c1,23.2,27.6,34.9*,3.9,-4.3,49.4*,Fam108b ABPP HTS=15.0
CC(=O)c1cc(F)ccc1OCC(=O)N1CCCc2ccccc21,-3.0,4.2,-2.8,-0.2,-1.4,.,
COc1ccc(S(=O)(=O)N2CCCCCC2)cc1C(=O)Nc1cc(C)ccn1,1.1,7.5,.,-5.5,-6.2,.,
COc1cccc(/C=N/NC(=O)c2cc3c(OC)ccc(OC)c3[nH]2)c1O,42.2*,33.7,27.4*,5.1,-1.3,13.9,
Cc1csc(NC(=O)c2sc3nc(-c4cccs4)ccc3c2N)n1,45.1*,14.2,31.1*,-11.7,-15.8,6.7,
Nc1c(C(=O)NC2CC2)sc2nc3c(c(-c4ccco4)c12)CC/C3=C/c1ccco1,9.6,34.2,32.6*,2.1,-8.7,14.1,
CC(C)Oc1ccc(CCC(=O)N/N=C/c2ccc3c(c2)OCO3)cc1,41.4*,38.1,25.5*,8.1,-0.5,0.1,
SMILES,PME-1 primary,PREPL inhibitor,Fam108B inh,LYPLA2 inh,LYPLA1 counter,Fam108b confirm,others
CCC(=O)N1c2ccc(S(=O)(=O)N3CCN(c4cc(C)ccc4C)CC3)cc2CC1C (stereo not drawn),-7.4,0.3,-0.5,6.6,-1.7,.,
Cc1ccc(-c2cc(C(=O)N/N=C\c3cnn(C)c3C)c3ccccc3n2)cc1C,-9.2,-12.8,-5.6,-15.1,-15.5,.,
COc1ccccc1N1CCN(C(=O)C2CCN(C(=O)c3ccc(C(C)(C)C)cc3)CC2)CC1,6.1,12.5,2.4,2.8,2.2,.,
Cc1ccc(C(=O)COC(=O)CNC(=O)c2ccccc2)s1,0.2,7.2,.,0.2,-1.6,.,
CSc1nc(NCCOCCO)c2sc3nc(-c4ccco4)c4c(c3c2n1)CCC4,-4.6,5.0,28.5*,-10.8,-12.1,5.4,
Cc1ccc(S(=O)(=O)Nc2ccccc2C(=O)Nc2nc(-c3ccc(F)cc3)cs2)cc1,6.0,12.6,24.0*,-13.3,-4.3,97.0*,Fam108b ABPP HTS=65.0*
CC(C)=CCC/C(C)=C/CC/C(C)=C/CC/C(C)=C/CC1=C(C)C(=O)c2ccccc2C1=O,2.8,-6.1,1.3,6.7,-0.9,.,
CC1Cc2cc(S(=O)(=O)N3CCC(C(=O)N(C)Cc4ccccc4)CC3)ccc2N1C(=O)C1CC1 (stereo not drawn),2.2,10.5,-4.8,-2.0,0.6,.,
O=C(NN=Cc1cc(Cl)c(O)c(Cl)c1)c1cc2c(ccc3ccccc32)o1,.,.,.,.,.,.,Fam108b ABPP HTS=0.0
O=C(Nc1cccc(Oc2ccc3c(c2)C(=O)NC3=O)c1)c1cccs1,-9.7,-15.6,-8.6,0.7,-4.5,.,
CCCSc1nnc(NC(=O)c2sc3nc(-c4cccs4)ccc3c2N)s1,42.4*,10.4,21.5*,6.9,-7.9,-106.5,
Cn1c(=O)c(Nc2ccc(O)cc2)c2c3c(cccc31)C(=O)c1ccccc1-2,36.2*,38.2,22.7*,9.6,6.0,22.4*,
CCOC(=O)c1c(NC(=O)Nc2ccccc2)sc(C)c1C,20.9,8.2,22.2*,-3.0,-6.8,5.9,
CCOC(=O)Nc1sc(C)c(C)c1C(=O)OCC,1.6,0.4,1.1,6.1,2.0,.,
COc1ccc([C@H]2CC(=O)C=C(c3cccc(C(C)C)c3)C2)cc1,-3.2,14.3,.,10.4,4.9,.,
CCc1ccc(S(=O)(=O)/N=C2\C=C(Nc3ccc(C(=O)O)cc3)C(=O)c3ccccc32)cc1,29.9*,40.8,57.7*,17.8,10.0,74.4*,Fam108b ABPP HTS=0.0
Clc1ccc2[nH]c3c(c2c1)CCc1cn[nH]c1-3,39.8*,33.1,22.1*,12.2,-5.7,11.5,
Cc1ccc(C)c(S(=O)(=O)N2CCN(C(=O)CSc3ccccc3F)CC2)c1,2.8,7.1,-0.5,-1.0,-0.8,.,
COc1ccc(Nc2nc(N)c(C(=O)c3ccc(F)cc3)s2)cc1,10.8,30.4,49.6*,0.9,-1.1,-3.9,
O=c1c2ccc([N+](=O)[O-])cc2ncn1Cc1ccccc1C(F)(F)F,2.8,4.7,1.6,7.6,-0.5,.,
Cc1cc(Nc2ccc(Cl)cc2)nc(NCc2ccccc2)n1,13.9,2.3,33.5*,-1.5,-5.3,32.1*,Fam108b ABPP HTS=45.0*
CNNC(=S)Nc1cccc(C(F)(F)F)c1,-0.8,-1.7,-1.3,1.8,0.6,.,
CC(C)=CCC1=C(OCC(=O)O)C(=O)c2ccccc2C1=O,20.9,13.0,22.5*,8.0,1.8,11.8,
Cc1cc(C(=O)N2CCN(Cc3ccc4c(c3)OCO4)CC2)on1,4.9,-3.2,-0.4,1.6,-2.1,.,
